The list is not random: actives were taken first. Their share in the collection is about 4.1%.
ssDAF-12 act – S. stercoralis DAF-12 nuclear receptor activators, primary screen, cell-based, luminescence, HEK293, GRIP1 co-expression, lit1-tk-luc; Nuclear hormone receptor DAF-12 (Strongyloides stercoralis); HEK293 ssDAF-12/GRIP1 lit1-tk-luc reporter; % of 3 µM dafachronic acid response; activation, % at 6.8 µM; 1% of 370,000 active; AID 652126, 2013;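 active means activation above the mean over all tested compounds plus 3 SD, cut at about 0.9% in these data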;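 further: 0% = DMSO-only wells and 100% = 3 µM delta7-dafachronic acid wells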
hgDAF-12 ag – H. glycines DAF-12 receptor agonists, primary screen, cell-based, luminescence, HEK293, GAL4 fusion, UAS-luciferase; 1.8% of 370,000 active; AID 687014, 2013; Nuclear hormone receptor DAF-12 (Heterodera glycines), GAL4 fusion; activation, % at 6.8 µM; HEK293 GAL4-hgDAF12 UAS-luciferase reporter, agonist luminescence; normalized to butyrate control;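 active means activation above a cutoff set at the mean of all screened compounds plus 3 SD, cut at about 10% in these data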;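 further: 0% = DMSO wells and 100% = sodium butyrate wells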
DAX1 inh-1 – DAX1 (NR0B1) inhibitors, primary screen, cell-based, HEK293, Gal4-DAX1, luciferase luminescence. 0.99% of 340,000 active. inhibition, % at 6.75 µM. Nuclear receptor subfamily 0 group B member 1 (Homo sapiens), P51843. HEK293 Gal4-DAX1 luciferase reporter. AID 504766, 2011;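 active means inhibition above the mean over all tested compounds plus 3 SD, cut at about 4.2% in these data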;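 further: 0% = DAX1-transfected cells with DMSO and 100% = empty-vector control cells with DMSO; inhibition shows as a rise in luminescence from relieved DAX1 repression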
Target sequence (P51843 207-470 limits assumed): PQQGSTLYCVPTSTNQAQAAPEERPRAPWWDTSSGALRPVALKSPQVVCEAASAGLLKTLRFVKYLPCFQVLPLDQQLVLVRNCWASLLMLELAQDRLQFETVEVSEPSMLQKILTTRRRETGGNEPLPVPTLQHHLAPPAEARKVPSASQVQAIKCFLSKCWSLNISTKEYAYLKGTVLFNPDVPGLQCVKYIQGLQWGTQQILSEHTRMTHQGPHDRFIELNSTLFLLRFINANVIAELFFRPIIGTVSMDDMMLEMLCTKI
DAX1 inh-2 – DAX1 (NR0B1) inhibitors on StAR promoter, primary screen, cell-based, luminescence, SF-1 (NR5A1), full-length DAX-1; inhibition, % at 6.8 µM; HEK293T StAR-luciferase reporter, SF-1/DAX-1 repression relief; 1.1% of 370,000 active;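 active means inhibition above the mean over all tested compounds plus 3 SD, cut at about 3.6% in these data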;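 further: 0% = DAX-1 cells with DMSO and 100% = cells lacking DAX-1 with DMSO; higher inhibition means more luminescence from relief of DAX-1 repression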
hcDAF-12 act – H. contortus DAF-12 nuclear receptor activators, primary screen, cell-based, luminescence, HEK293, lit1-tk-luc reporter; HEK293 hcDAF-12 lit1-tk-luc reporter; 0% DMSO, 100% Δ7-dafachronic acid; 1.4% of 370,000 active; activation, % at 6.8 µM;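 active means activation above the mean of all tested compounds plus 3 SD, cut at about 5.5% in these data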;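 further: 100% = response to 3 µM Δ7-dafachronic acid high control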
hgDAF12 ag – H. glycines DAF-12 receptor agonists, confirmation, cell-based, luminescence, HEK293, GAL4-LBD fusion. 80% of 3,300 active. AID 743050, 2013. shares compounds with hgDAF-12 ag. activation, % at 6.8 µM. HEK293 GAL4-hgDAF12 luciferase reporter, agonist mode; percent of butyrate response;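 active means mean activation over triplicate wells above the hit cutoff derived from the earlier primary screen, cut at about 11% in these data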;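 further: 0% = DMSO low control and 100% = 2 mM sodium butyrate high control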
LXRb DAF12 ctr – LXR agonists, Gal4 luciferase reporter, confirmation, counter-screen for hgDAF-12 agonist project, cell-based, luminescence, HEK293, H. glycines campaign; 3,300 tested, under 10 active; 24 h; AID 743051, 2013; shares compounds with hgDAF-12 ag; activation, % at 6.8 µM;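 active means mean activation of the triplicate above a set limit carried over from the primary screen, none filed active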
Starred values were filed as active, the others as inactive; x = no result shown.

SMILES | ssDAF-12 act | hgDAF-12 ag | DAX1 inh-1 | DAX1 inh-2 | hcDAF-12 act | hgDAF12 ag | LXRb DAF12 ctr
c1ccc(-n2nc3c(ccc4cnnc43)[nH]2)cc1 | 1 | 19* | 1 | 2 | 5.7* | 12* | 1
COC(=O)C1CN(Cc2ccc(C)cc2)CCS(=O)(=O)N1Cc1cn(Cc2ccccc2)nn1 (stereo unspecified) | -1 | 2 | x | -1 | -4 | x | x
CCOC(=O)[C@]12CCCCC/C=C\1N(Cc1ccc(OC)cc1)C(=O)[C@H]2CC(=O)NCCC(C)C | 0 | -2 | x | 1 | 0 | x | x
COc1ccc(-c2c(C(=O)c3ccc(Br)cc3)[nH]c(N)c2C(=O)NCCc2c[nH]c3ccccc23)cc1OC | -1 | 2 | x | -1 | -2 | x | x
COC(=O)[C@]12C[C@H](CC(=O)NCc3cccc4ccccc34)C(=O)N(Cc3ccccc3)C1=C[C@H](C1CCCC1)O[C@@H]2C | -1 | 1 | x | 0 | -4 | x | x
Cc1cccc(/C(N)=N/OC(=O)c2cccnc2)c1 | 1.1* | 20* | 2 | 3 | 5 | 11* | 1
O=C(CN1CCOc2ccccc21)NC1CCN(Cc2ccccc2)CC1 | 0 | -2 | 1 | -1 | 0 | x | x
CC(C)C(NC(=O)c1ccc(C(C)(C)C)cc1)C(=O)Nc1ccc(N2CCOCC2)cc1 (stereo unspecified) | -2 | 1 | 0 | -2 | -1 | x | x
Cc1ccccc1CN1CCN(CCCc2ccccc2)C(CCO)C1 (stereo unspecified) | -1 | 4 | 1 | 0 | 0 | x | x
Cc1c[nH]c2cccc(-c3cc4ccccc4o3)c12 | 0 | 4 | x | 0 | 2 | x | x
O=C(N=C1SCC(=O)N1c1ccccc1Cl)c1ccccc1 | 1 | 17* | 1 | 2 | 3 | 9 | 1
CC(C)(C)c1ccc(/C=C/C(=O)Nc2cccnc2)cc1 | 0 | 16* | 2 | 2 | 4 | 14* | 1
COc1ccc(Nc2ncnc3c2c(C)c(C)n3CCO)cc1 | 1 | 16* | 3 | 4 | 3 | 17* | 1
CCN(CC(=O)Nc1c(F)cccc1F)C(=O)c1ccc2c(=O)n3c(nc2c1)CCC3 | -1 | 16* | 1 | 0 | 0 | 2 | 0
CCOC(=O)CSc1nc2cc3c(cc2cc1C#N)OCO3 | 1 | 14* | 2 | 3 | 4 | 15* | 1
Cc1ccc(C)n1NC(=O)c1ccccc1[N+](=O)[O-] | -1 | 3 | 0 | 0 | -1 | x | x
COc1ccccc1/C=N/Nc1nccnc1Cl | 0 | 14* | 1 | 3 | 5.8* | 10* | 0
Cc1ccc(C(=O)NCCc2ccc(F)cc2)s1 | 0 | 17* | 1 | 3 | 3 | 17* | 1
O=C(O)COc1ccc2c(c1)O/C(=C\c1cccs1)C2=O | 0 | 3 | 0 | 0 | 0 | x | x
N=c1oc2ccccc2cc1C(=O)NC1CCCCCC1 | 0 | 14* | 0 | 2 | 2 | 14* | 1
COc1cc(/C=C2\SC(=S)N(Nc3ccccc3)C2=O)ccc1O | -1 | 14* | 1 | 2 | 5 | 15* | 1
CCOc1ccccc1N1C(=O)CC(Sc2ccccc2N)C1=O (stereo unspecified) | -1 | 0 | 1 | 0 | 0 | x | x
COC(=O)c1ccc(/C=C(\C#N)c2ccccn2)cc1 | 1.5* | 15* | 5.0* | 3 | 3 | 14* | 1
CCOc1ccc(CN(C)CC(=O)Nc2cc(C)c(C)cc2[N+](=O)[O-])cc1 | -1 | 2 | 0 | 0 | 0 | x | x
CC1=C2NC(N)=[N+](Cc3ccc4c(c3)OCO4)CC2NOC1 (stereo unspecified) | -1 | -1 | x | x | -2 | x | x
SMILES | ssDAF-12 act | hgDAF-12 ag | DAX1 inh-1 | DAX1 inh-2 | hcDAF-12 act | hgDAF12 ag | LXRb DAF12 ctr
C(=C\c1nc(-c2cccnc2)no1)/c1ccccc1 | 1.0* | 13* | 1 | 2 | 3 | 12* | 0
N/C(=N\OC(=O)c1ccco1)c1ccccn1 | 0 | 14* | -1 | 3 | 2 | 7 | 0
O=C(NC1CCCC1)C(C1CC1)n1c(-c2cc3ccccc3[nH]2)nc2ccccc21 (stereo unspecified) | 1.0* | 22* | x | 3 | 6 | 14* | 0
Cc1ccc(/C=C/c2nnc(-c3ccc(C)cc3)o2)cc1 | -1 | 2 | 0 | 1 | 1 | x | x
Cc1ccc(NC(=O)/C=C/c2ccc3c(c2)OCO3)nc1 | -1 | 17* | 1 | 3 | 5 | 13* | 1
Oc1c(C=NCc2ccccc2)sc2ccccc12 | 0 | 15* | 12* | 1 | 4 | 16* | 0
COc1ccc(C(=O)OCCCN(C)C2CN(Cc3cn(Cc4ccccc4Cl)nn3)S(=O)(=O)C2)cc1OC (stereo unspecified) | -2 | -3 | x | -2 | -2 | x | x
Cc1nc(Nc2ncc(C(=O)Nc3c(C)cccc3Cl)s2)cc(N2CCN(CCO)CC2)n1 | -2 | 15* | x | 4.4* | -7 | 5 | 0
COc1cccc(C(=O)NC(=S)Nc2ccc(N(C)C)cc2)c1 | -1 | 18* | 0 | 1 | 0 | 12* | 0
COC(=O)C1CN(Cc2ccc(F)cc2)CCS(=O)(=O)N1Cc1cn(CCOC(C)=O)nn1 (stereo unspecified) | -2 | 0 | x | 0 | 2 | x | x
CC1(C(=O)OCC(=O)c2c[nH]c3ccccc23)CC1(Cl)Cl (stereo unspecified) | 1.6* | 14* | 1 | 2 | 5 | 15* | 0
CN(C)c1ccc(/C=C2\CCCCC2=O)cc1 | 0 | 18* | 4 | 4 | 5 | 14* | 1
COc1cccc(CSc2nc3ccncc3[nH]2)c1 | 0 | 15* | -1 | 3 | 2 | 14* | 1
O=C(OCc1ccccn1)c1ccc(COc2ccc3ccccc3c2)o1 | 0 | 14* | 2 | 3 | 4 | 11* | 0
CCOC(=O)Nc1ccc2c(COC(=O)C(NS(=O)(=O)c3ccc(Cl)cc3)C(C)O)cc(=O)oc2c1 (stereo unspecified) | -2 | 1 | -3 | 0 | -2 | x | x
O=c1[nH][nH]c2c1[C@H](CCc1cccc(Cl)c1)O[C@H](C1CC1)C2 | -1 | -2 | x | 1 | 0 | x | x
Cc1ccc(C(=O)Nc2ccc3c(c2)CCC3)o1 | -1 | 16* | 1 | 2 | 3 | 22* | 1
Cc1cccc(Cn2nc(C)c(NC(=O)c3ccc(F)cc3)c2C)c1 | -1 | 1 | 0 | -1 | 0 | x | x
COC(=O)[C@]12CCCCC=C1N(Cc1cccc3ccccc13)C(=O)[C@H](CC(=O)NCc1ccc(OC)c(OC)c1)C2 | -3 | -16 | x | -8 | -6 | x | x

Bioassay records from PubChem.
